Laboratory results reported in the supplement of paper PMC10849652.
The full data set covers some 8,800 targets. This sample favours those with a hit. About 0.5% of all pairs of compound and target were hits.

Experiments:
Experiment in all cases: log2 fold change, soluble protein after heating vs DMSO (PISA); higher = thermal stabilisation; K562 lysate, 10 uM; active = over 0.2 and 3.5 SD of the protein, either way, in both replicates (recomputed)
nilotinib = compound: Cc1cn(-c2cc(NC(=O)c3ccc(C)c(Nc4nccc(-c5cccnc5)n4)c3)cc(C(F)(F)F)c2)cn1 [nilotinib]
Procedure, shortened: (§1)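 Dounce homogenisation of K562 pellets in PBS pH 7.4 with 1 mM MgCl2 produced a crude extract, used at 1 mg/mL protein. Exposure to 10 μM compound lasted 30 min, and aliquots were then heated for 3 min across 48°C-58°C, pooled and brought to 0.5% NP-40 at 4°C. The supernatant after 21,000xg for 90 min was quantified by TMTpro 16plex LC-MS/MS with channel sums equalised. Duplicate values are given as log-two fold change in thermal stability relative to solvent controls.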

[1] = compound: Cc1nc(Nc2n[nH]c3c2CN(C(=O)N[C@H](CN(C)C)c2ccccc2)C3(C)C)c2sccc2n1
Procedure, shortened: as §1

dasatinib = compound: Cc1nc(Nc2ncc(C(=O)Nc3c(C)cccc3Cl)s2)cc(N2CCN(CCO)CC2)n1 [dasatinib]
Procedure, shortened: as §1

[2] = compound: Cc1ncc(-c2ccnc(Nc3ccc(S(C)(=O)=O)cc3)n2)n1C(C)C
Procedure, shortened: as §1

[3] = compound: Cn1cc(-c2ccc3c(c2)CCN3C(=O)Cc2cccc(C(F)(F)F)c2)c2c(N)ncnc21
Procedure, shortened: as §1

quisinostat = compound: Cn1cc(CNCC2CCN(c3ncc(C(=O)NO)cn3)CC2)c2ccccc21 [quisinostat]
Procedure, shortened: as §1

tipifarnib = compound: Cn1cncc1[C@@](N)(c1ccc(Cl)cc1)c1ccc2c(c1)c(-c1cccc(Cl)c1)cc(=O)n2C [tipifarnib]
Procedure, shortened: as §1

[4] = compound: NC(=O)Nc1cc(-c2cccc(F)c2)sc1C(=O)N[C@H]1CCCNC1
Procedure, shortened: as §1

[5] = compound: NC(=O)c1cnc(N[C@@H]2CCCC[C@@H]2N)nc1Nc1cccc(-n2nccn2)c1
Procedure, shortened: as §1

[6] = compound: NC1(c2ccc(-c3nc4ccn5c(=O)[nH]nc5c4cc3-c3ccccc3)cc2)CCC1
Procedure, shortened: as §1

vorinostat = compound: O=C(CCCCCCC(=O)Nc1ccccc1)NO [vorinostat]
Procedure, shortened: as §1

silmitasertib = compound: O=C(O)c1ccc2c(c1)nc(Nc1cccc(Cl)c1)c1ccncc12 [silmitasertib]
Procedure, shortened: as §1

[7] = compound: O=C1NC(=O)C(c2cnc3ccccn23)=C1c1cn2c3c(cc(F)cc13)CN(C(=O)N1CCCCC1)CC2
Procedure, shortened: as §1

entospletinib = compound: c1cn2cc(-c3ccc4cn[nH]c4c3)nc(Nc3ccc(N4CCOCC4)cc3)c2n1 [entospletinib]
Procedure, shortened: as §1

[8] = compound: NCC(=O)Nc1ccc(-n2nc(C(F)(F)F)cc2-c2ccc3c(ccc4ccccc43)c2)cc1
Procedure, shortened: as §1

Chain of UniProt Q14934 (Q14934 whole entry, looked up): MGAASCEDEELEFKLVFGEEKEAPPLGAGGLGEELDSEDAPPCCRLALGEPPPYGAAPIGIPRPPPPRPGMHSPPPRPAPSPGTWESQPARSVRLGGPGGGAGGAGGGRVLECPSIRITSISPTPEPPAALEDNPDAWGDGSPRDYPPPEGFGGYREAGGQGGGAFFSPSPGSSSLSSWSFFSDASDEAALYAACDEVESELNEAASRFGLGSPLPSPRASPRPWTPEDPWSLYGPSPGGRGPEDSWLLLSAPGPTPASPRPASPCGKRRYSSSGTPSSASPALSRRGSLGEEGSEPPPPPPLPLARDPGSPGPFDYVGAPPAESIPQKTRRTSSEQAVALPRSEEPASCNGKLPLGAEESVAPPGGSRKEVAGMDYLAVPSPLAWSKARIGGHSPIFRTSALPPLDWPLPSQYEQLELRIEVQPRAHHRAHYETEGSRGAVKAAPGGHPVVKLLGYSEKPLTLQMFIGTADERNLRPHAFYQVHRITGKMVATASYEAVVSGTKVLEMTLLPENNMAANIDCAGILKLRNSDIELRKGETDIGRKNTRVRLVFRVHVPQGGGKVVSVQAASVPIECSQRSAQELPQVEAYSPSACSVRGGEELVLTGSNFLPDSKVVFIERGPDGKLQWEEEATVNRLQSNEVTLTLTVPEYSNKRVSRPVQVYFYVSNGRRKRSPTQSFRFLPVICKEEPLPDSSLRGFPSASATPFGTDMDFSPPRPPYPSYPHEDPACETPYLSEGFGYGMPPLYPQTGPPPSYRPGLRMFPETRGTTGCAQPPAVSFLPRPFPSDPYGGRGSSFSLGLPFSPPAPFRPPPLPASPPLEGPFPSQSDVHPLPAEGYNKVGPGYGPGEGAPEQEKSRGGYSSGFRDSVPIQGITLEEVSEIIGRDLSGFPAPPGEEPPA
Chain of UniProt P24468 (P24468 whole entry, looked up): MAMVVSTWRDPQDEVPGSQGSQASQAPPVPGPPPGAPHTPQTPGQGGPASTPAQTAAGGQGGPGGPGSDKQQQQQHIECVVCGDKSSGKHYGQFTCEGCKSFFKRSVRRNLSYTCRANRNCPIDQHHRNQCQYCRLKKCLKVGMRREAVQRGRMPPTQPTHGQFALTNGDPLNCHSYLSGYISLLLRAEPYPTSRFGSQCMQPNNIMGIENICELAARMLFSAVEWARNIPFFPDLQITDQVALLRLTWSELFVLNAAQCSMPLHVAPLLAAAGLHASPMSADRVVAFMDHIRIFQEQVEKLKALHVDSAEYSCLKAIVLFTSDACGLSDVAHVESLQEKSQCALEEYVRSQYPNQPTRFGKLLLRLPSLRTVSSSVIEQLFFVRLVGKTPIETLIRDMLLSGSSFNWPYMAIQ
Chain of UniProt Q0ZGT2 (Q0ZGT2 whole entry, looked up): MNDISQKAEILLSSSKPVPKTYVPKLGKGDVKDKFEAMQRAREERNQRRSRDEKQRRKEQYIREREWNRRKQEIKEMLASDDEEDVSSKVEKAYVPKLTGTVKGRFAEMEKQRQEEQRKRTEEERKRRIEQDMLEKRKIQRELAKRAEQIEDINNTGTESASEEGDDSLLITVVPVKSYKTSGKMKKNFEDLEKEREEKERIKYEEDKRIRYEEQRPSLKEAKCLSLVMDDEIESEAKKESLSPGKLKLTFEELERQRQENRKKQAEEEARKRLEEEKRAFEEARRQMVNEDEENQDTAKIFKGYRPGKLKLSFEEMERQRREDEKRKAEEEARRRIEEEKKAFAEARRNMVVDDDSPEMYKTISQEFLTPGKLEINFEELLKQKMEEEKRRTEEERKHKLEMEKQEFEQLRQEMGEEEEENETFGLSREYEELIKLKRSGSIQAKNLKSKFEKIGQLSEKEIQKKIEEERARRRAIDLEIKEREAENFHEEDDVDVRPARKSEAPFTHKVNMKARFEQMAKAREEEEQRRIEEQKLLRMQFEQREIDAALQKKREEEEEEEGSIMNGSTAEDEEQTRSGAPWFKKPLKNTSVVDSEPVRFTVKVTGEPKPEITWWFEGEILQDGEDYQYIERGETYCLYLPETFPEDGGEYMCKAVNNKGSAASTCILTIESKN

| Target | log2 fold change (nilotinib) | log2 fold change [1] | log2 fold change (dasatinib) | log2 fold change [2] | log2 fold change [3] | log2 fold change (quisinostat) | log2 fold change (tipifarnib) | log2 fold change [4] | log2 fold change [5] | log2 fold change [6] | log2 fold change (vorinostat) | log2 fold change (silmitasertib) | log2 fold change [7] | log2 fold change (entospletinib) | log2 fold change [8] |
| --- | --- | --- | --- | --- | --- | --- | --- | --- | --- | --- | --- | --- | --- | --- | --- |
| NR2F2 (UniProt P24468) | -0.063 (inactive) | 0.107 (inactive) | -0.027 (inactive) | -0.125 (inactive) | -0.006 (inactive) | -0.024 (inactive) | 0.034 (inactive) | 0.125 (inactive) | 0.024 (inactive) | 0.029 (inactive) | -0.389 (active) | 0.176 (inactive) | 0.017 (inactive) |  |  |
| NUDT5 (UniProt C9JYY9) | -0.049 (inactive) | 0.02 (inactive) |  | 0.228 (inactive) |  |  | -0.068 (inactive) |  |  | -0.119 (inactive) | -0.041 (inactive) | 0.129 (inactive) |  | 0.01 (inactive) |  |
| NFATC4 isoform 2 (UniProt Q14934) | -0.046 (inactive) | -0.018 (inactive) | 0.055 (inactive) | 0.04 (inactive) | -0.041 (inactive) | -0.07 (inactive) | -0.066 (inactive) | 0.01 (inactive) | -0.017 (inactive) |  |  |  | 0.076 (inactive) | 0.019 (inactive) | 0.207 (inactive) |
| NEXN (UniProt Q0ZGT2) | -0.022 (inactive) | -0.011 (inactive) | 0.043 (inactive) | -0.051 (inactive) | 0.027 (inactive) |  | -0.043 (inactive) |  | -0.149 (inactive) | -0.002 (inactive) | -0.335 (inactive) | -0.038 (inactive) |  | 0.042 (inactive) | 0.144 (inactive) |
